Reference: PubChem BioAssay (NCATS)
Results filed as inconclusive are left out. Active and inactive are the calls of the source. The call rests on the fitted dose curve; in most records, active means well fitted cell-killing curve with a large enough effect; inconclusive means small, poorly fitted or top-dose-only effect, or effect the other way; inactive means flat fitted curve, though single readings scatter.

Legend:
Assay in all cases: Primary qHTS to identify gynecologic anti-cancer compounds using libraries of approved drugs and bioactive compounds (AID 1345084); further: nearly all actives have a fitted effect of over 55% in size
Conditions in all cases: Gynecologic cancer cell panel viability, ATPlite luminescence, 48 h; series mostly up to 57.5 µM
OV90 = system: OV90
How it was run: (§1)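 Cell viability after 48 h drug treatment, ATPlite luminescence readout; five doses.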

PA-1 = system: PA-1
How it was run: as §1

SKOV3 = system: SKOV3
How it was run: as §1

Tov-21-G = system: Tov-21-G
How it was run: as §1

Tov112D = system: Tov112D
How it was run: as §1
On the % scale 0 is the no-effect control and ±100 the full control effect.

COC(=O)CC1CC(c2ccc(O)cc2)=NO1 (stereo not given)
inactive: Potency (OV90) | Potency (PA-1) | Potency (SKOV3) | Potency (Tov-21-G) | Potency (Tov112D)

N#C[C@@H]1CCCN1C(=O)CNC12CC3CC(CC(O)(C3)C1)C2
inactive: Potency (OV90) | Potency (PA-1) | Potency (SKOV3) | Potency (Tov-21-G) | Potency (Tov112D)

O=C(Nc1ccccc1-c1cn2c(CN3CCNCC3)csc2n1)c1ccc2ccccc2n1
inactive: Potency (OV90) | Potency (PA-1) | Potency (SKOV3) | Potency (Tov-21-G) | Potency (Tov112D)

COc1cc(C(=O)OC[C@H]2O[C@@H](Oc3ccccc3/C=C/C(=O)O)[C@H](O)[C@@H](O)[C@@H]2O)cc(OC)c1OC
inactive: Potency (OV90) | Potency (PA-1) | Potency (SKOV3) | Potency (Tov-21-G) | Potency (Tov112D)

CC/C=C\CC1C(=O)C=CC1(CCCCCCCC(=O)O)OC(C)=O (stereo not given)
inactive: Potency (OV90) | Potency (PA-1) | Potency (SKOV3) | Potency (Tov-21-G) | Potency (Tov112D)

CCNC(=O)Nc1ncc(-c2cc(-c3c(C)cc(OC)cc3C)nc(-c3cnccn3)n2)s1
inactive: Potency (OV90) | Potency (PA-1) | Potency (SKOV3) | Potency (Tov-21-G) | Potency (Tov112D)

CC1CCN(C(=O)CC#N)CC1N(C)c1ncnc2[nH]ccc12 (stereo not given)
inactive: Potency (OV90) | Potency (PA-1) | Potency (SKOV3) | Potency (Tov-21-G) | Potency (Tov112D)

C=CC1(C)C=C2C(=O)OC(=O)C3=C(CCCC3(C)C)C2(O)CC1 (stereo not given)
inactive: Potency (OV90) | Potency (PA-1) | Potency (SKOV3) | Potency (Tov-21-G) | Potency (Tov112D)

OC1CCC(Nc2ncc3nc(Nc4c(F)cc(F)cc4F)n([C@H]4CCOC4)c3n2)CC1 (stereo not given in full)
inactive: Potency (OV90) | Potency (PA-1) | Potency (SKOV3) | Potency (Tov-21-G) | Potency (Tov112D)

C/C1=C\CCC(C)CCO[C@@H]2O[C@H](CO[C@@H]3OC[C@H](O)[C@H](O)[C@H]3OC1=O)[C@@H](O)[C@H](O)[C@H]2O (stereo not given in full)
inactive: Potency (OV90) | Potency (PA-1) | Potency (SKOV3) | Potency (Tov-21-G) | Potency (Tov112D)

O=C(COc1cccc2c(=O)[nH]ccc12)c1ccccc1
inactive: Potency (OV90) | Potency (PA-1) | Potency (SKOV3) | Potency (Tov-21-G) | Potency (Tov112D)

CC(C)(C)NC(=O)[C@@H](c1cccnc1)N(C(=O)c1ccco1)c1ccc(C(C)(C)C)cc1
inactive: Potency (OV90) | Potency (PA-1) | Potency (SKOV3) | Potency (Tov-21-G) | Potency (Tov112D)

COc1ccc(/C=C/C(=O)O[C@@H]2[C@@H](O)[C@@H](O)[C@H](O[C@@H]3C=C(CO)[C@H]4[C@H](O[C@@H]5O[C@H](CO)[C@@H](O)[C@H](O)[C@H]5O)OC=C[C@H]43)O[C@H]2C)cc1O
inactive: Potency (OV90) | Potency (PA-1) | Potency (SKOV3) | Potency (Tov-21-G) | Potency (Tov112D)

CC(=O)OC1C(OC(=O)c2ccccc2)C2C(C)(C)CC(=O)CC2(C)C23CCC(C)(C2)C(O)CC13 (stereo not given)
inactive: Potency (OV90) | Potency (PA-1) | Potency (SKOV3) | Potency (Tov-21-G) | Potency (Tov112D)

C[C@@H]1C(=O)O[C@H]2C[C@]34[C@H]5C[C@@H](C(C)(C)C)[C@]36[C@@H](OC(=O)[C@H]6O)O[C@]4(C(=O)O5)[C@]21O
inactive: Potency (OV90) | Potency (PA-1) | Potency (SKOV3) | Potency (Tov-21-G) | Potency (Tov112D)

N#Cc1ccc2[nH]cc(CCCCN3CCN(c4ccc5oc(C(N)=O)cc5c4)CC3)c2c1
inactive: Potency (OV90) | Potency (PA-1) | Potency (SKOV3) | Potency (Tov-21-G) | Potency (Tov112D)

COC(=O)C1=CO[C@@H](O[C@@H]2O[C@H](CO)[C@@H](O)[C@H](O)[C@H]2O)[C@@H]2[C@@](C)(O)[C@@H](OC(=O)/C=C/c3ccc(O)cc3)C[C@]12O
inactive: Potency (OV90) | Potency (PA-1) | Potency (SKOV3) | Potency (Tov-21-G) | Potency (Tov112D)

CC(C)=CCC/C(C)=C/CC/C(C)=C/COC1OC(COC2OCC(OC3OCC(O)C(O)C3O)C(O)C2O)C(O)C(OC2OC(C)C(OC3OC(C)C(OC4OCC(OC5OC(C)C(O)C(O)C5O)C(O)C4O)C(O)C3O)C(O)C2O)C1O (stereo not given)
inactive: activity change, negative = cytotoxicity (OV90) -9.19% [at 6.55 µM] | activity change, negative = cytotoxicity (PA-1) -4.48% [at 6.55 µM] | activity change, negative = cytotoxicity (SKOV3) -3.45% [at 6.55 µM] | activity change, negative = cytotoxicity (Tov-21-G) -0.577% [at 6.55 µM] | activity change, negative = cytotoxicity (Tov112D) -7.57% [at 6.55 µM]

CC(=O)c1cc2c(cc1O)OC(C)(C)C=C2
inactive: Potency (OV90) | Potency (PA-1) | Potency (SKOV3) | Potency (Tov-21-G) | Potency (Tov112D)

C[C@@H]1CN(Cc2ccccc2)C[C@H]1c1nc2c(cnn2C2CCOCC2)c(=O)[nH]1
inactive: Potency (OV90) | Potency (PA-1) | Potency (SKOV3) | Potency (Tov-21-G) | Potency (Tov112D)

C[C@@H]1O[C@@H](O[C@H]2[C@@H]3C=CO[C@@H](O[C@@H]4O[C@H](CO)[C@@H](O)[C@H](O)[C@H]4O)[C@@H]3[C@@]3(CO)O[C@@H]23)[C@H](OC(=O)/C=C/c2ccc(O)c(O)c2)[C@H](O)[C@H]1O
inactive: Potency (OV90) | Potency (PA-1) | Potency (SKOV3) | Potency (Tov-21-G) | Potency (Tov112D)

COC(=O)CCSCc1ccc(-c2onc(C)c2NC(=O)OC(C)c2ccccc2Cl)cc1 (stereo not given)
inactive: Potency (OV90) | Potency (PA-1) | Potency (SKOV3) | Potency (Tov-21-G) | Potency (Tov112D)
